Consider 39 molecules from PubChem BioAssay (NCATS).

Results filed as inconclusive are left out. Unmarked numbers belong to inactive results. The source made the active and inactive calls. The call rests on the fitted dose curve; in most records, active means well fitted inhibition curve with a large enough effect; inconclusive means small, poorly fitted or top-dose-only effect; inactive means flat fitted curve, though single readings scatter.
On the % scale 0 is the no-effect control and ±100 the full control effect; potency means the concentration at half of the fitted maximal effect.

This assay has as its system NIH3T3. Kind of assay: Cytotoxic Profiling of Annotated Libraries Using Quantitative High-Throughput Screening (AID 1296008). Further: nearly all actives have a fitted effect of over 60% in size. The note with it: Five cell lines viability, CellTiter-Glo ATP luminescence, 48-72 h; max response: stronger effect = lower value. The method in brief: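 Cells exposed to compounds for 48 or 72 hr at 37 degrees Celsius. Viability read as ATP-coupled luminescence with CellTiter-Glo after 10 min at room temperature.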
On the technique in general: Cellular ATP, detected with luciferase, serves as a proxy for viable cell number.
Take `CC1OC(OC2CCC3(C)C(CCC4(C)C3CC=C3C5CC(C)(C)CCC5(C(=O)OC5OC(CO)C(O)C(O)C5O)CCC34C(=O)O)C2(C)C)C(O)C(O)C1O` (centres undefined): the max response is -6.15%.
Still for that read-out and setting: the value for `COC1C(=O)CCC2(CO2)C1(O)C1(C)OC1CC=C(C)C` (centres undefined) was -14.1%; that for `CC(C)(C)NCCCNC(=O)c1cccc(Br)c1` was 3.37%; that for `CC(=O)/C=C/[C@H]1[C@](C)(O)[C@@H](O)[C@H](OC(C)=O)C2C(C)(C)CCC[C@@]21C` (some centres undefined) was -10.6%.
Same read-out and setting: with `C=C1C(OC(C)=O)CCC2(C)CC3(OC)OC(=O)C(C)=C3CC12` (centres undefined) the figure was 0.22%.
On to `Cc1cc(OCc2nnc(SC3CCCC3)n2-c2cccnc2)ccc1-c1ccc(S(C)(=O)=O)cc1`, for which the Potency is 10.3 µM (active).
Regarding `CC(/C=C/C1=CC2=CC(=O)C(C)(O)C(O)C2=CO1)=C\C(C)CCO` (centres undefined), the max response is 0.418%.
Same read-out and setting: with `C[C@]1(CO)CCC[C@]2(C)C3=C(CCC12)COC3` (some centres undefined) the figure was 4.03%.
The same measure, in the same setting: with `C=C(C(=O)O)C1CC2=C(C)CCCC2(C)C[C@@H]1O` (some centres undefined) the figure was 4.2%.
As to `CCn1c(=O)c(-c2ccn[nH]2)cc2c(C)nc(N)nc21`, the Potency is 1.84 µM (active).
Regarding `C=C[C@H]1C(O[C@@H]2O[C@H](CO)[C@@H](O)[C@H](O)[C@H]2O)OC=C2C(=O)N3CCc4c([nH]c5ccccc45)[C@H]3C[C@H]21` (some centres undefined), the max response is 2.76%.
`C[C@@H]1C[C@@H]([C@@H](O)C(C)(C)O)O[C@H]2C[C@@]3(C)C(=C12)C[C@H](O)[C@H]1[C@@]2(C)CCC(=O)C(C)(C)C2CC[C@@]13C` (some centres undefined): the max response was -0.489%.
Same read-out and setting: with `C[C@@H]1O[C@@H](O[C@@H]2[C@@H](O[C@@H]3O[C@@H](C)[C@H](O[C@@H]4OC[C@H](O)[C@H](O[C@@H]5OC[C@@H](O)[C@H](O)[C@H]5O)[C@H]4O)[C@@H](O[C@@H]4OC[C@](O)(CO)[C@H]4O)[C@H]3O)[C@H](OC(=O)[C@]34CCC(C)(C)C[C@H]3C3=CCC5[C@@]6(C)C[C@H](O)[C@H](O[C@@H]7O[C@H](CO[C@@H]8OC[C@H](O)[C@H](O)[C@H]8O)[C@@H](O)[C@H](O)[C@H]7O)C(C)(C)C6CC[C@@]5(C)[C@]3(C)C[C@H]4O)OC[C@H]2O)[C@H](O)[C@H](O)[C@H]1O` (some centres undefined) the figure was 0.953%.
The same measure, in the same setting: with `CC1(C)CCCC2(C)C1C(O)C=C(CO)C2(O)CO` (centres undefined) the figure was -1.11%; with `CCOc1ccc(S(=O)(=O)n2c(C)nc3ccccc32)cc1`, -7.13%.
As to `CC1(C)CC[C@@]2(C(=O)O[C@@H]3O[C@H](CO)[C@@H](O)[C@H](O)[C@H]3O)C(C1)C1=CCC3[C@@]4(C)CC[C@@H](O[C@@H]5O[C@H](C(=O)O)[C@@H](O[C@@H]6OC[C@@H](O)[C@H](O)[C@H]6O)[C@H](O[C@@H]6OC[C@](O)(CO)[C@H]6O)[C@H]5O)C(C)(C)C4CC[C@@]3(C)[C@]1(C)C[C@H]2O` (some centres undefined), the max response is -2.09%.
Still for that read-out and setting: with `CC/C=C\CC1C(=O)C=CC1(CCCCCCCC(=O)O)OC(C)=O` (centres undefined) the figure was 4.26%.
Still for that read-out and setting: the value for `COc1cc(/C=C/C(=O)O[C@H]2[C@H](O)[C@@H](CO)O[C@@]2(CO)O[C@H]2O[C@H](CO)[C@@H](O)[C@H](O)[C@H]2O)ccc1O` was 1.81%; that for `CC(C)(O[C@@H]1O[C@H](CO)[C@@H](O)[C@H](O)[C@H]1O)C(OC(=O)/C=C\c1ccc(O)cc1)C(=O)OCc1ccc(O[C@@H]2O[C@H](CO)[C@@H](O)[C@H](O)[C@H]2O)cc1` (some centres undefined) was -27.1%.
Still for that read-out and setting: with `CC1CCC2C(C)(C)[C@@H](O)CC[C@]2(C)C12Cc1c(O)cc3c(c1O2)CN(C(CCC(=O)O)C(=O)O)C3=O` (some centres undefined) the figure was -1.29%.
For `C/C=C/C=C/C(=O)N1CC[C@]23c4ccccc4N[C@H]4N(C)c5cccc6c5[C@@]42CCN([C@H]6C2OC2(C)C)[C@H]13` (some centres undefined), the max response was 3.9%.
The same measure, in the same setting: with `C/C=C/C=C/[C@@H]1O[C@](O)([C@H](CC)C(=O)NC/C=C/C=C(\C)[C@@H](OC)[C@@H](C)C2OC(/C=C/C=C/C=C(\C)C(=O)c3c(O)cc[nH]c3=O)[C@H](O)[C@@H]2O)[C@H](O)[C@H](O)C1(C)C` (some centres undefined) the figure was -4.29%; with `CCC(C)C(=O)OC1CC(C)C=C2C=CC(C)C(CCC(O)CC(O)CC(=O)O)C21` (centres undefined), -8.16%; with `O=C(O)c1cc(-c2c(-c3ccccc3)nn3ccccc23)n[nH]c1=O`, -3.95%.
Still for that read-out and setting: the value for `O=C(CN1C(=O)C2(CCCC2)NCC1c1cc(F)cc(F)c1)Nc1ccc2c(c1)CC1(C2)C(=O)Nc2ncccc21` (centres undefined) was -0.622%; that for `Cc1cc(C)nc(NS(=O)(=O)c2ccc(NC(=S)NC(=O)COc3ccc(Br)cc3Cl)cc2)n1` was -1.58%.
The same measure, in the same setting: the value for `C=C(C(=O)O)C1CCC2(C)CCC(O)C(C)(O)C2C1` (centres undefined) was -18.2%.
On to `CC1(C)CC[C@]2(C(=O)O[C@@H]3O[C@H](CO)[C@@H](O)[C@H](O)[C@H]3O)CC[C@]3(C)C(=CCC4[C@@]5(C)C[C@@H](O)[C@H](O)C(C)(C)C5CC[C@]43C)C2[C@@H]1O` (some centres undefined), for which the max response was -3.15%.
`CCOC(=O)Nc1cc(-c2ccc(C)c(NS(C)(=O)=O)c2)nn2c(C)nnc12`: the Potency is 9.2 µM (active).
Take `O=C(c1ccc2nccnc2c1)N1CCCCC1`: the max response was -40.7%.
In the case of `COc1cc(C(=O)NC2CCN(C)CC2)ccc1Nc1ncc2c(n1)N(C1CCCC1)CC(F)(F)C(=O)N2C`, the Potency is 2.06 µM (active).
With `C/C(=C\C=C\C(C)C1CCC2(C)C3CCC4C(C)(C)C(=O)CCC45CC35CCC12C)C(=O)O` (centres undefined), the max response was -13.8%.
For `Cc1cc(OCc2nc(-c3ccccc3Cl)cs2)ccc1OCC(=O)O`, the max response is 4.72%.
For the molecule `CCc1cnn2c(NCc3ccc[n+]([O-])c3)cc(N3CCCCC3CCO)nc12` (centres undefined), the Potency is 0.0651 µM (active).
As to `OC[C@H]1O[C@@H](OCCc2ccccc2)[C@H](O[C@@H]2OC[C@](O)(CO)[C@H]2O)[C@@H](O)[C@@H]1O`, the max response is 1.81%.
`CCOCc1nc2c(N)nc3ccccc3c2n1CC(C)(C)O`: the max response was -2.04%.
Still for that read-out and setting: the value for `CC(=O)OC1C(O)C2C(C)C3=CC(=O)OC3(O)CC2C2(C)CCCC(C)(CO)C12` (centres undefined) was 0.673%; that for `C=C(C(=O)O)C1CCC2(C)CCC(O)C(=C)C2C1` (centres undefined) was -5.34%; that for `CC(=O)C1=CCC2C3CCC4CC(O[C@@H]5O[C@H](CO)[C@@H](O[C@@H]6O[C@@H](C)[C@H](O)[C@@H](O)[C@H]6O)[C@H](O)[C@H]5O[C@@H]5O[C@H](CO)[C@@H](O)[C@H](O)[C@H]5O)CCC4(C)C3CCC12C` (some centres undefined) was -4.06%.
